JMJD2E inh: inhibitors of human JMJD2E histone demethylase | B2RXH2 | JMJD2E catalytic domain, FDH-coupled NADH fluorescence (FDH is formaldehyde dehydrogenase) | Potency, µM (titrated, usually from 57.1 µM), inactives show at the top dose activity change, negative = inhibition, hits mostly inhibitors | actives 1.6% (n = 230,000) | AID 2147; active = well fitted inhibition curve with a large enough effect, not every such curve was filed as active; inconclusive = small, poorly fitted or top-dose-only effect, or another doubt; inactive = no such curve, though single readings can be large or run the other way;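 also: potency is read from the fitted curve at half-maximal effect; 0% = wells with enzyme and -100% = buffer wells without enzyme; nearly all actives have a fitted effect of over 50% in size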
HPGD block: blocks human HPGD enzyme activity; P15428; purified HPGD, NADH fluorescence kinetic, PGE2 substrate; Potency, µM, without a hit: at the top dose activity change, negative = inhibition, most hits filed as inhibitors; actives 4.3% (n = 150,000); active = well fitted inhibition curve with a large enough effect, not every such curve was filed as active; inconclusive = small, poorly fitted or top-dose-only effect, or another doubt; inactive = no such curve, though single readings can be large or run the other way; also: potency is read from the fitted curve at half-maximal effect; % is scaled to controls: 0 for no effect and ±100 for the full control effect
Target sequence (P15428 whole entry, looked up): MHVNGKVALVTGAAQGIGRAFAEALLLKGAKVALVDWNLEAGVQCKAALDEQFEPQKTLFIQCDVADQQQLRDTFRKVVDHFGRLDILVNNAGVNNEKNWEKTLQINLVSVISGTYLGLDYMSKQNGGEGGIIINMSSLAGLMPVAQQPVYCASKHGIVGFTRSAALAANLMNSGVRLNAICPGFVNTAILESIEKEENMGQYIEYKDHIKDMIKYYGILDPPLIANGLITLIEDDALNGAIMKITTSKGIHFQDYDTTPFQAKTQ
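20 nM HPGD preincubated 15 min at room temperature with compound in 50 mM Tris-HCl pH 8, 0.01% Tween 20. Started with 1 mM NAD+ and 30 uM prostaglandin E2; NADH fluorescence (360/450 nm) read 5 times over 30-s intervals, last minus first.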
CBFb RUNX1 block: inhibitors of human CBF-beta and RUNX1 interaction | Q01196+Q13951 | Potency, µM (highest dose often 59.8 µM), for the others: top-dose activity, negative = inhibition, actives largely listed as inhibitors | AID 1477 | 230,000 tested, under 10 active | AlphaScreen CBFb-His/RUNX1-biotin binding, biochemical; also: % of control where 0% means no effect
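Proteins preincubated together for 20 min at RT before compound addition; 15 min later, nickel and streptavidin beads were added and left 90 min prior to AlphaScreen measurement.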
HTT cytoprotect: protects HTT-Q103 PC12 cells, measured by ATP. PC12 HTT-Q103 induced, cytoprotection, ATP luminescence, 40 h. Potency, µM (highest dose often 56.4 µM), inactives show cytoprotection (ATP increase), hits mostly activators. actives 0.14% (n = 230,000). AID 1471; also: potency is read from the fitted curve at half-maximal effect; % of control where 0% means no effect; nearly all actives have a fitted effect of over 45% in size
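Rat PC12, Q103 Htt exon1-GFP fusion, ecdysone promoter; tebufenozide inducer 100 nM final; compound titration; qHTS, 1500 cells/well; ATPlite luminescent read.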
HttQ103 aggreg: reduces HttQ103-GFP aggregates in PC12 cells. PC12 HttQ103-GFP aggregates, Acumen cytometry, 40 h. Potency, µM (doses to about 46.1 µM), for inactives: at the highest dose activity change, negative = inhibition, most hits filed as inhibitors. actives 1.1% (n = 220,000); also: potency is read from the fitted curve at half-maximal effect; % is scaled to controls: 0 for no effect and ±100 for the full control effect; nearly all actives have a fitted effect of over 60% in size
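Using laser scanning cytometry, GFP-positive aggregates were counted after lysis of PC12 cells induced with 100 nM tebufenozide to express HTT exon 1 Q103–GFP. Compounds were tested in titration.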
ALDH1A1 block: ALDH1A1 (human) enzyme inhibition; P00352; Purified ALDH1A1, NADH fluorescence, propionaldehyde substrate; Potency, µM (series often up to 75.3 µM), for inactives: at the highest dose activity, negative = inhibition, usual class: inhibitors; actives 7.3% (n = 220,000); AID 1030; active = well fitted inhibition curve with a large enough effect, not every such curve was filed as active; inconclusive = small, poorly fitted or top-dose-only effect, or another doubt; inactive = no such curve, though single readings can be large or run the other way;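 also: potency is read from the fitted curve at half-maximal effect; plate controls were no enzyme wells and a reference inhibitor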
* hit, by the source's call; u = inconclusive; x = no result shown; [ ] = dose if it differs, or a comment. Hits are enriched below; roughly 9.8% of the tested compounds scored in any of these assays. Unless noted, calls follow the shape of the dose curve; as a rule, active = well fitted curve in the direction sought with a large enough effect; inconclusive = small, poorly fitted or top-dose-only effect, or another doubt; inactive = no such curve, though single readings can be large; an effect the other way counts as inactive or inconclusive.

SMILES	JMJD2E inh	HPGD block	CBFb RUNX1 block	HTT cytoprotect	HttQ103 aggreg	ALDH1A1 block
Cn1c(=O)cc(SCC(=O)NCC2CCCO2)c2ccccc21 (centres undefined)	u	x	-5.6%	-24.4%	-2.6%	12.6µM*
COc1ccccc1C(=O)NCC(=O)n1nc(C)cc1C	0.3%	-17.0%	9.6%	0.0%	-3.6%[9.22 µM]	9.1%
CCn1c(CNc2ccc(Cl)cc2)nnc1SCc1ccc(Cl)cc1	-1.2%	-9.6%	-0.1%	2.6%[10 µM]	u	u
Cc1nn(C2CCS(=O)(=O)C2)c(Cl)c1/C=C/C(=O)OCC(=O)Nc1ccc2c(c1)OCO2 (centres undefined)	1.4%	x	28.5%	21.1%[10 µM]	14.2%	4.1%
Cc1cccc(C)c1-n1c(C)cc(/C=N\Nc2ccc([N+](=O)[O-])cn2)c1C	2.2%	-19.8%	20.8%	-39.7%	u	10µM*
Cc1cc(C)cc(N(CCC(=O)Nc2nnc(C3CC3)s2)S(=O)(=O)c2ccc(Cl)cc2)c1	6.7%	-10.3%	1.3%	-53.3%[10 µM]	-4.1%	8.7%
N#CC1=C2N=C(N)c3c(sc4c3CCCCC4)N2C2=C(C(=O)CCC2)C1c1ccccc1 (centres undefined)	-5.0%	-9.6%	u	-44.7%	-18.5%	5.01µM*
CCOC(=O)c1cnc(-c2ccccc2)nc1Oc1ccc(OC)cc1	-9.0%	x	3.2%	-0.5%	17.0%	11.2µM*
Cc1cc(C)nc(SCc2ccc(C(=O)N/N=C/c3ccccn3)cc2)n1	u	x	-15.4%	-8.2%[10 µM]	-26.0%	u
CCOC(=O)C1(Cc2ccc(OC)cc2)CCN(C(=O)CCn2cccn2)CC1	-4.1%	x	6.7%	0.8%[10 µM]	-13.6%[9.22 µM]	x
CC(=O)Nc1ccc(S(=O)(=O)Nc2nc3ccccc3nc2N2CCCCCC2)cc1	-18.7%	-11.2%	1.2%	-4.2%	-1.3%	7.08µM*
COc1ccc(Nc2nc(C)c(-c3ccccc3)s2)cc1	u	20µM*	-3.3%	-8.1%[10 µM]	u	25.1µM*
Cc1ccnc(NC(=O)CCC(=O)N(CC(=O)NCc2ccccc2)Cc2cccs2)c1	1.9%	x	4.3%	u	-14.8%	15.8µM*
[O-]/C(=C(\C(=S)Nc1cccc2ccccc12)[n+]1cccc(CO)c1)c1ccc(Cl)s1	12.6µM*	x	-11.7%	-57.7%	u	12.6µM*
CN(C)C(=O)COC(=O)c1cccnc1Nc1ccccc1F	0.7%	-14.6%	-0.3%	3.3%[1.9 µM]	-2.2%	-10.1%
N#CC(CC(=O)O)=C(c1ccccc1)c1ccccc1	x	-25.0%	x	-1.0%[10 µM]	x	4.0%[13.5 µM]
Cc1ccc(C)n1-c1ccc(C(=O)O)cc1	14.1µM*	u	u	20.5%[10 µM]	10.9%	u
O=C(C(=S)N1CCOCC1)c1c[nH]c2ccccc12	-4.5%	x	-1.4%	-1.2%[10 µM]	3.8%	3.16µM*
Cc1ccc(S(=O)(=O)Oc2ccc(/C=N/NC(=O)c3cccnc3)cc2)cc1	-18.0%	x	-5.0%	u	23.9%[9.22 µM]	12.6µM*
CCC(=O)NC(=S)Nc1cccc(C(C)=O)c1	4.4%	-15.5%	0.3%	-11.4%	12.2%	7.7%
C=CCN1C(=O)C(C)NC1=S (centres undefined)	3.9%	x	28.9%	6.2%[10 µM]	-4.1%[9.22 µM]	x
COc1ccc(N2C(=O)C3C4C=CC(CC4)C3C2=O)c([N+](=O)[O-])c1 (centres undefined)	-0.1%	-19.7%	-2.6%	-15.6%	0.6%	u
CC1=C(C(=O)Nc2ccccc2F)C(c2cccs2)NC(=S)N1 (centres undefined)	-4.3%	x	1.4%	8.9%	-7.6%[9.22 µM]	12.6µM*
CNC(=O)c1cc(Cl)c(OC)c(OC)c1	-7.3%	u	1.1%	10.7%[10 µM]	-14.3%	22.4µM*
COC(=O)CCS(=O)(=O)c1nc(-c2ccccc2)cc(C(F)(F)F)n1	-16.7%	28.2µM*	-0.2%	-14.6%	u	3.3%
